From PMC4336329 (PLoS ONE, 2015) come the findings set out here.

Molecules are shown by their SMILES. About 14,000 (4.5%) of roughly 310,000 compounds showed an effect of 50% or more. Effects have a minus sign here. Shown is part of a subset that was picked to be rich in strong results.
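Note: peak tail current of the secondary pulse compared with the same well before compound.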

For this assay, the target named is human ether-à-go-go-related gene (hERG) potassium channel (human, UniProt Q12809). The assay can be described thus: primary screen, population patch clamp on CHO cells stably expressing hERG; higher = less effect of the substance.
Chain of human ether-à-go-go-related gene (hERG) potassium channel (Q12809 whole entry, looked up): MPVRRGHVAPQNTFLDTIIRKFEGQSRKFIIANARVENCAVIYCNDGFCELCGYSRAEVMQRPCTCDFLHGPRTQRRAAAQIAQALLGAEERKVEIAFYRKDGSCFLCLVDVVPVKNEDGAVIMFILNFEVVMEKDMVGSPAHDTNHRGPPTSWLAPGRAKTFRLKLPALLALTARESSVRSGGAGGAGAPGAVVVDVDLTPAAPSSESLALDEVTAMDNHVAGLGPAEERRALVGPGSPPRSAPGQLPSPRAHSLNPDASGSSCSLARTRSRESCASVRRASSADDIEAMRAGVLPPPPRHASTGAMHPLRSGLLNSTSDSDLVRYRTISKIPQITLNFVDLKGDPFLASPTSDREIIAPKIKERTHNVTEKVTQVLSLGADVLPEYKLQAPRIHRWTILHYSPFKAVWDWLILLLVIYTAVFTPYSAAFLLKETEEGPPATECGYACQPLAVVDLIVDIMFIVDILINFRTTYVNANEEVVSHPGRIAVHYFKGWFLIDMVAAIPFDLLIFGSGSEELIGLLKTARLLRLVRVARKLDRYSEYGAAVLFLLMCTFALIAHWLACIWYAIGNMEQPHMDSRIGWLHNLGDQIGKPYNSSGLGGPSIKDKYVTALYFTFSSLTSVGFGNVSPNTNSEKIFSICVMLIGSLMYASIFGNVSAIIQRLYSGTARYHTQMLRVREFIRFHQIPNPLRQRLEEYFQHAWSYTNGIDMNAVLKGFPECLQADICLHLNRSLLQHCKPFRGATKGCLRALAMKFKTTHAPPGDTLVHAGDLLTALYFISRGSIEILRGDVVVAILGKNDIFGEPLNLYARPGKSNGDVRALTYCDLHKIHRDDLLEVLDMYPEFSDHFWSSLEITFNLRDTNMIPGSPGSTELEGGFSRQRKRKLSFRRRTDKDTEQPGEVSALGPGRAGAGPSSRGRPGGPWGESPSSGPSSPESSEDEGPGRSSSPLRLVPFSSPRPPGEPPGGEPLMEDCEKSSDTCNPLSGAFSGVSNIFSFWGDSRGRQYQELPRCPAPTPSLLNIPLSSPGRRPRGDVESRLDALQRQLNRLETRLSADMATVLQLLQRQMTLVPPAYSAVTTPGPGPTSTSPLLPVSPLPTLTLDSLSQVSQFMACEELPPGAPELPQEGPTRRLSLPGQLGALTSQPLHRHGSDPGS
Consider `O=C(c1ccco1)N1CCN(C(=O)C2CC(c3ccc(Cl)cc3)=NO2)CC1` (stereo not shown), for which the “hERG current change (%, negative = inhibition) at 10uM” value was -76.2%.
As for `CC1Sc2n(c3ccccc3[n+]2C)N=C1c1ccccc1.[Br-]` (stereo not shown), the “hERG current change (%, negative = inhibition) at 10uM” value is -49.6%.
Regarding `CSCCCNC(=O)c1ccc(OC2CCN(CCc3ccccc3)CC2)cc1`, the “hERG current change (%, negative = inhibition) at 10uM” value is -75.2%.
`O=C(NCC(=O)N1CCCC(C(F)(F)F)C1)c1ccc2ccccc2c1` (stereo not shown): the “hERG current change (%, negative = inhibition) at 10uM” value is -11.3%.
For `O=C(Nc1ccc(Cl)c(C(F)(F)F)c1)C(=O)N1CCCCC1` the value was -1.61%; for `Cc1cc(C)cc(C(=O)NCC(=O)OCC(=O)c2cc(C)n(CC(F)(F)F)c2C)c1`, 1.83%; for `CCc1nnc(NC(=O)CN2CCN(Cc3ccc(C)cc3)CC2)s1`, -57.6%.
For `Cc1ccccc1C(=O)N1CCC(C(=O)Nc2ccc3c(c2)OCO3)CC1` the value was 3.97%; for `Cc1ccc(S(=O)(=O)N2CCN(c3ccc(C(F)(F)F)cc3[N+](=O)[O-])CC2)cc1`, -30.8%.
With `COc1ccc(S(=O)(=O)Nc2ccccc2-c2nnn(CC(=O)Nc3ccccc3OC)n2)cc1`, the “hERG current change (%, negative = inhibition) at 10uM” value worked out at 5.49%.
Take `CCCCN1C(=O)C(=O)N(CC(=O)Nc2cc(S(=O)(=O)N(C)C)ccc2C)C1=O`: the “hERG current change (%, negative = inhibition) at 10uM” value is reported as 6.6%.
The same measure for `CCCn1c(SCC(=O)NC2CCCCC2)nnc1-c1ccncc1`: 4.24%; for `CN(CC(=O)Nc1cc(S(=O)(=O)N2CCCC2)ccc1Cl)Cc1cccs1`: -16%.
Take `COc1ccc(C2Nc3ccccc3C(=O)N2Cc2ccco2)cc1CN1C(=O)c2ccccc2C1=O` (stereo not shown): the “hERG current change (%, negative = inhibition) at 10uM” value is reported as -20.7%.
Regarding `O=C1c2ccccc2C(=O)N1C(CO)C(O)c1ccc([N+](=O)[O-])cc1` (stereo not shown), the “hERG current change (%, negative = inhibition) at 10uM” value amounted to -5.29%.
Regarding `CCOc1ccc(N(CC)C(=O)Cc2c(C(=O)O)n(C)c3ccccc23)cc1`, the “hERG current change (%, negative = inhibition) at 10uM” value turned out to be 16.8%.
In the case of `Cc1ccc(S(=O)(=O)NNC(=O)c2sccc2-n2cccc2)cc1`, the “hERG current change (%, negative = inhibition) at 10uM” value came to -21.7%.
As to `COc1ccc(Br)cc1CN1CCCC(C(=O)N2CCCCC2)C1.O=C(O)C(=O)O` (stereo not shown), the “hERG current change (%, negative = inhibition) at 10uM” value was -55.8%.
With `CCn1c(=O)c([N+](=O)[O-])c(NC2CCS(=O)(=O)C2)c2ccccc21` (stereo not shown), the “hERG current change (%, negative = inhibition) at 10uM” value was 5.85%.
As to `O=C(c1ccccc1)N1CCN(C(=O)c2ccc([N+](=O)[O-])cc2)CC1`, the “hERG current change (%, negative = inhibition) at 10uM” value is listed as -53.9%.
As to `O=C(c1cnccn1)N1CCc2c([nH]c3ccccc23)C1c1cccc(Cl)c1` (stereo not shown), the “hERG current change (%, negative = inhibition) at 10uM” value was -33.6%.
With `Cl.O=C(CN1CCN(C2CCCCC2)CC1)Nc1ccccc1N1CCCCC1`, the “hERG current change (%, negative = inhibition) at 10uM” value is on record as -66.2%.
For `CC(C)(C)C(=O)Nc1ccc(F)cc1[N+](=O)[O-]`, the “hERG current change (%, negative = inhibition) at 10uM” value is 5.56%.
Regarding `CCc1nnc(NC(=O)CN2C(=O)c3ccccc3S2(=O)=O)s1`, the “hERG current change (%, negative = inhibition) at 10uM” value is recorded as 10.7%.
The same measure for `CN1/C(=C\C(=O)c2cccc([N+](=O)[O-])c2)Sc2ccccc21`: 10.8%; for `CCCN1CCC(NC(=O)Nc2ccc([N+](=O)[O-])cc2)CC1`: -32.2%.
Turning to `CN(C)CCCNC(=O)c1ccc(Cl)c(S(=O)(=O)N(C)c2ccccc2)c1.Cl`, the “hERG current change (%, negative = inhibition) at 10uM” value was -35%.
For the molecule `[2H]C([2H])(CCOS(N)(=O)=O)c1ccccc1`, the “hERG current change (%, negative = inhibition) at 10uM” value is 11.1%.
Turning to `COc1ccc(NC(=O)CCCc2ccc(OC)c(C)c2)cc1`, the “hERG current change (%, negative = inhibition) at 10uM” value is recorded as 3.93%.
In the case of `O=C(/C=C/c1ccccc1)NCCS(=O)(=O)N1CCN(c2ccccc2F)CC1`, the “hERG current change (%, negative = inhibition) at 10uM” value is given as -3.41%.
Turning to `COc1ccc(C(CNC(=O)c2oc3ccc(OC)cc3c2C)N2CCCC2)cc1` (stereo not shown), the “hERG current change (%, negative = inhibition) at 10uM” value is -67.5%.
With `COCCCNC(=O)c1ccc2nc3ccccc3c(=O)n2c1`, the “hERG current change (%, negative = inhibition) at 10uM” value is given as 14.7%.
On to `Cc1ccc(C)c(Cn2nnc3c(=O)[nH]c(C4CCCN(C(=O)c5cccs5)C4)nc32)c1` (stereo not shown), for which the “hERG current change (%, negative = inhibition) at 10uM” value is 0.859%.
With `CCCS(=O)(=O)N1CCCC(C(=O)N2CCC(Cc3ccccc3)CC2)C1` (stereo not shown), the “hERG current change (%, negative = inhibition) at 10uM” value is -19.9%.
For `CCc1cc(=O)oc2cc(C)cc(OC(C)C(=O)NC3CCN(Cc4ccccc4)CC3)c12` (stereo not shown) the value was -32.8%; for `COc1cc2c(cc1O)[C@@H]1Cc3cc(O)c(OC)cc3[C@H](C2)N1C`, 11.3%.
As for `O=C(Nc1ccccc1Oc1cccnc1)C1CCCN(C/C=C/c2ccccc2)C1` (stereo not shown), the “hERG current change (%, negative = inhibition) at 10uM” value is -76.9%.
For `O=C(Cc1ccccc1)NCCc1cnc[nH]1`, the “hERG current change (%, negative = inhibition) at 10uM” value is recorded as 17.4%.
Consider `CN(CC(=O)NC1CCN(Cc2ccccc2)CC1)S(=O)(=O)c1ccc(Cl)s1`, for which the “hERG current change (%, negative = inhibition) at 10uM” value is on record as -67.9%.
For `CCN(CC)S(=O)(=O)c1ccc(C(=O)NCc2nnc(SCC(=O)OC)n2C)cc1`, the “hERG current change (%, negative = inhibition) at 10uM” value was -1.87%.
For `O=C(OCC(=O)N1CCN(C(=O)c2ccco2)CC1)c1ccccc1O`, the “hERG current change (%, negative = inhibition) at 10uM” value is -18.2%.
For `CCN1CCCC1CN(Cc1cc2cc(C)cc(C)c2[nH]c1=O)C(=O)Nc1ccccc1OC` (stereo not shown) the value was -61.4%; for `CC(=O)Oc1ccc(/C(C)=N\N2CCN(Cc3ccc(Cl)cc3)CC2)cc1`, -36.8%.
